# Hits are enriched below; roughly 9.4% of the tested compounds scored in any of these assays.
# NPC1 promoter act: qHTS Assay for NPC1 Promoter Activators; Huh7 NPC1 promoter luciferase reporter, 24 h; Potency, µM (doses to about 9.22 µM), inactives show at the highest dose activation, actives largely listed as activators; 320,000 compounds, 2.4% hits; further: % of control where 0% means no effect; nearly all actives have a fitted effect of over 60% in size
#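 Readout is luciferase luminescence, reflecting NPC1 promoter activation in stably transfected Huh7 cells after 24 h compound exposure at 37 °C in reduced-serum medium with 10% FBS.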
# SMN2 splice up: qHTS Assay for Enhancers of SMN2 Splice Variant Expression. HEK293 SMN2-luciferase splicing reporter, luminescence, 30-36 h. Potency, µM (doses to about 46.1 µM), inactives show top-dose activity change, positive = activation, actives largely listed as activators. 210,000 compounds, 2.8% hits; further: % of control where 0% means no effect; nearly all actives have a fitted effect of over 55% in size
#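 HEK293 cells carry an SMN2 […]–luciferase reporter in which exon 7 inclusion puts luciferase in frame. Cells were plated 10-12 h before compound addition, then incubated 30-36 h at 37C. ONE-Glo luminescence was read; sodium butyrate at 4.5 mM final served as control.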
# FLuc counter: qHTS profiling assay for firefly luciferase inhibitor/activator using purifed enzyme and Km concentrations of substrates (counterscreen for miR-21 project). Luciferin 4-monooxygenase (Photinus pyralis), P08659. Potency, µM (highest dose often 57.5 µM), for inactives: at the highest dose activity change, negative = inhibition, usual class: inhibitors. AID 588342, 2011. purified FLuc, Km substrates, luminescence inhibition. 360,000 compounds, 6.9% hits;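 further: plate controls were vehicle for no effect and reference inhibitor for full effect; nearly all actives have a fitted effect of over 55% in size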
# Target sequence (P08659 whole entry, looked up): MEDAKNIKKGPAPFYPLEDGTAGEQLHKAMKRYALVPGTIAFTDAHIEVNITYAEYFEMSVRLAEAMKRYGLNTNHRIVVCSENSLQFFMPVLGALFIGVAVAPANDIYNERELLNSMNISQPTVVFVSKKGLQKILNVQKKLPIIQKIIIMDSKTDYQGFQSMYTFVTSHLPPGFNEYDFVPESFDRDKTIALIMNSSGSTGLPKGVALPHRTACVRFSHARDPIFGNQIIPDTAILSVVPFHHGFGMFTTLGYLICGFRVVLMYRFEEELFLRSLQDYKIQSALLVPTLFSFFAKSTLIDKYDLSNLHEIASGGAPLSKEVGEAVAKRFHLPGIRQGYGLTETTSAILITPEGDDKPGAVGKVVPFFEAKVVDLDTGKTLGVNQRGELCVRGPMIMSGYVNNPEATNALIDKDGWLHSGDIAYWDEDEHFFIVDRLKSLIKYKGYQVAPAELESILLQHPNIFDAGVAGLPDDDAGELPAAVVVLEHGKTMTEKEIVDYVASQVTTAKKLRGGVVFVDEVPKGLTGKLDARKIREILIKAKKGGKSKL
#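 Purified P. pyralis luciferase (10nM final) with 10uM D-luciferin and 10uM ATP (Km levels) in 50mM Tris acetate pH 7.5, 10mM Mg acetate, 0.01% Tween-20, 0.05% BSA; qHTS 6-point titration, ~60 µM downward; luminescence read.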
# ELG1 repair inh: qHTS screen for small molecules that inhibit ELG1-dependent DNA repair in human embryonic kidney (HEK293T) cells expressing luciferase-tagged ELG1. HEK293T ELG1-luciferase reporter, luminescence, 16 h; DNA damage induced by 5-fluorouridine. AID 504467, 2011. 330,000 compounds, 2.3% hits. Potency, µM (series often up to 46.1 µM), for inactives: at the top dose activity change, negative = inhibition, actives largely listed as inhibitors; further: on the % scale 0 is the no-effect control and ±100 the full control effect; nearly all actives have a fitted effect of over 55% in size
#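 Luminescence from the luciferase reporter, measured 30 min after ONE-Glo reagent at room temperature, was the read-out. Beforehand, 2,000 cells per well were exposed for 16 hr at 37 °C to 5-fluorouridine together with compound or vehicle.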
# ELG1 genotoxic: qHTS screen for small molecules that induce genotoxicity in human embryonic kidney (HEK293T) cells expressing luciferase-tagged ELG1; 330,000 compounds, 1.3% hits; Potency, µM (highest dose often 46 µM), for the others: at the highest dose activity change, positive = activation, usual class: activators; AID 504466, 2011; HEK293T ELG1-luciferase reporter, luminescence, 16 h; further: % of control where 0% means no effect; nearly all actives have a fitted effect of over 60% in size
#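 After overnight (16 hr) compound treatment at 37 °C, ELG1-luciferase HEK293T cells were lysed with ONE-Glo; luminescence quantified 30 min later at room temperature.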
# Rab9 prom act: qHTS Assay for Rab9 Promoter Activators; Potency, µM (highest dose often 9.22 µM), for inactives: at the top dose activation, negative = inhibition, usual class: activators; Huh7 Rab9 promoter-luciferase reporter, luminescence, 24 h; 320,000 compounds, 2.8% hits; further: % of control where 0% means no effect; nearly all actives have a fitted effect of over 60% in size
#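 Luminescence from Amplite-detected luciferase (10 minutes, ambient) reports Rab9 promoter activation. Before that, stable Rab9-luciferase Huh7 cells (1500/well, reduced-serum OP-MEM I plus 10% FBS) were exposed to compound for 24 hours at 37C.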
# Active calls of the source: *; ? = inconclusive; . = not tested or not shown; [ ] = remark or other dose. The call rests on the fitted dose curve; in most records, active means well fitted curve in the direction sought with a large enough effect; inconclusive means small, poorly fitted or top-dose-only effect, or another doubt; inactive means no such curve, though single readings can be large; an effect the other way counts as inactive or inconclusive. Potency means the concentration at half of the fitted maximal effect.
SMILES,NPC1 promoter act,SMN2 splice up,FLuc counter,ELG1 repair inh,ELG1 genotoxic,Rab9 prom act
COC(=O)c1ccc(C(NC(=O)OCc2ccccc2)/C(=C/[C@@H](C)C(=O)N(C)Cc2ccccc2)c2cccnc2)cc1 (stereo partly drawn),.,14%,.,.,.,.
CC(=O)NS(=O)(=O)c1ccc(NC(=O)CSc2ccccc2)cc1,-1%,.,8%,9%,0%,-1%
COc1ccc(N(C)S(=O)(=O)c2cccc(C(=O)OCC(=O)c3c(N)n(C)c(=O)n(C)c3=O)c2)cc1,.,.,.,18µM*,-10%,.
CC(=O)N1CCc2c(sc3c2c(=O)n(CCc2ccccc2)c(=O)n3CC(=O)Nc2ccccc2F)C1,.,-3%,-9%,.,.,.
Cc1cccc(NC(=O)CCCc2ccccc2)c1,?,.,17µM*,?,?,?
CSc1cccc(NC(=O)Nc2ccccc2)c1,29%,?,13µM*,?,?,29%
COc1ccc(C(=O)Nc2cc(C(C)C)c(O)c(S(=O)(=O)c3ccc(OC)cc3)c2C)cc1,.,16µM*,?,.,.,.
CSc1ccc(/C=C/C(=O)c2c(O)cc(C)oc2=O)cc1,19%,.,4.3µM*,?,21%,?
CCC1CCc2c(sc(NC(=O)C3c4ccccc4Oc4ccccc43)c2C#N)C1 (stereo not drawn),.,-11%,4%,.,.,.
COc1cc(-c2nnc(-c3cccnc3)o2)cc(OC)c1OC,-2%,39%,3%,?,10%,-1%
COc1ccc(-c2cc(-c3ccccc3)nc(Cl)n2)cc1OC,-14%,.,?,18µM*,-5%,0%
COc1ccc(-c2noc(N3CCC(C(=O)Nc4ccc(OC)cc4OC)CC3)n2)cc1,1%,.,?,13µM*,-1%,4%
COc1ccc(NC(=O)c2cccc3c2C(=O)c2ccc(-c4ccc(F)cc4OCc4ccccc4)cc2S3(=O)=O)cc1,.,.,.,5%,14%,.
CCOC(=O)c1cnc2ccc(C(=O)OC)cc2c1Nc1ccccc1CC,.,-28%,-11%,.,.,.
CCn1cc(C(=O)NCc2cccc(F)c2)c(=O)c2cc(F)c(N3CCN(C(=O)c4ccco4)CC3)cc21,-8%,-28%,0%,13µM*,-15%,-11%
Cc1ccc(-c2nc(-c3nccc4ccccc34)oc2-c2ccccc2)cc1,?,3.5µM*,3µM*,?,?,3.2µM*
Cc1cccc(/C(N)=N/OC(=O)c2ccc(Br)o2)c1,22%,?,4.3µM*,?,?,2%
NS(=O)(=O)c1cc(C(=O)N=Nc2c(O)[nH]c3ccccc23)ccc1Cl,21%,.,6µM*,-3%,4%,18%
C[C@@]12CC[C@@H]3[C@H](CCC4=CC(=O)CC[C@]43C)[C@@H]1CC[C@@H]2C(=O)COS(=O)(=O)c1ccc(Br)cc1,.,-17%[9.22 µM],.,.,.,.
O=c1cnn(-c2ccccc2)c(-c2ccccc2)c1,27%,-8%,11µM*,16%,-7%,5%
CCCCC1=CC2=C(c3ccco3)C(=O)C(C)(OC(=O)c3ccc(OC)cc3)C(=O)C2=CO1 (stereo not drawn),.,4%,.,.,.,.
O=C(O)c1cccc(-n2cccc2/C=C2/NC(=O)N(c3cccc(Cl)c3)C2=O)c1,3%,.,-7%,1%,0%,-5%
CCNc1ncc2ncc(=O)n(C)c2n1,.,0%,.,.,.,.
C=CCn1c(SCc2nc3c(c(=O)[nH]c(=O)n3CCCC)n2CCC)nnc1-c1ccccc1,0%,-17%,0%,18µM*,-7%,0%
CCc1cccc(C)c1NC(=O)Nc1ccc2c(c1)OCO2,-3%,21%,3%,6%,0%,1%
SMILES,NPC1 promoter act,SMN2 splice up,FLuc counter,ELG1 repair inh,ELG1 genotoxic,Rab9 prom act
CN(c1ccc(OCC(=O)Nc2nc3ccccc3s2)cc1)S(=O)(=O)c1ccccc1,-8%,.,3%,8.2µM*,4%,-14%
O=C(/C=C/c1ccc2c(c1)OCCCO2)c1ccccc1O,3.2µM*,?,0.27µM*,?,16µM*,1.8µM*
Cc1cccc(Nc2nnc(-c3ccc(N4CCOCC4)c([N+](=O)[O-])c3)c3ccccc23)c1,-7%,-67%,3%,8.2µM*,-5%,-11%
CCCc1ccc(-c2cc(C(=O)NN3CCOCC3)c3ccccc3n2)cc1,?,?,1.7µM*,?,8%,?
CN1CCN(C2=NC(=O)/C(=C/c3cn[nH]c3-c3ccccc3)S2)CC1,-3%,.,-17%,?,-9%,-7%
CC(=O)c1cc(Cl)ccc1OCC(=O)NC1CCCC1,?,.,17µM*,?,-1%,?
N/C(=N\OC(=O)CC1CCCCC1)c1ccc(Br)cc1,2%,.,?,17%,28%,0%
Cc1ccc(NC(=O)c2ccc([N+](=O)[O-])o2)cc1C,-2%,-8%,21µM*,?,18%,?
CCOC(=O)Cc1csc(NC(=O)c2ccc(OC)c(OC)c2)n1,4%,-20%,?,-5%,-10%,5%
O=c1c2oc3nc4c(cc3c2ncn1CCCc1ccccc1)CCCC4,24%,.,24µM*,?,14%,?
CCc1ccc(CNC(=O)c2ccc(CSc3nc4ccncc4n3Cc3ccccc3)cc2)cc1,.,-23%,-11%,.,.,.

# Compound activity: PubChem BioAssay, National Center for Advancing Translational Sciences (NCATS)
